Rows were chosen to be rich in hits. Some 1.8% of all compounds tested hit in one or more screens of this group.
Ba/F3 V617F tox: loss of viability in JAK2V617F-driven Ba/F3 cells; Ba/F3 EpoR-JAK2V617F viability, ATP luminescence; inhibition, % at 5.6 µM; AID 1446; hit rate 1.1% among 220,000;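 active = inhibition above the campaign mean plus 3 SD over all tested compounds, cut at about 24% in these data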;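 also: cytokine-independent growth of Ba/F3 cells driven by EpoR plus mutant JAK2; 0% = DMSO-treated cells and 100% = JAK inhibitor I control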
IEC-6 cytotox: IEC-6 cytotoxicity, counter-screen for KLF5 inhibitors. luminescence viability. inhibition, % at 5 µM. hit rate 0.78% among 290,000; in the data active = inhibition above about 22%;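 also: 0% = plate median of test compound wells and 100% = cytotoxic reference compound wells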
APP 5UTR inh: APP translation inhibition; inhibition, % at 2 µM; AID 1285; hit rate 0.82% among 190,000; SH-SY5Y APP 5'UTR-luciferase reporter, luminescence;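 active = inhibition above a set limit, derived from the sample mean plus 3 SD, cut at about 45% in these data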
KLF5 inhibitor: kruppel-like factor 5 inhibition; DLD-1 KLF5 promoter-luciferase reporter, luminescence; inhibition, % at 5 µM; hit rate 0.23% among 290,000;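 active = inhibition above a per-plate limit of that plate's mean compound inhibition plus 3 SD, cut at about 60% in these data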;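 also: 0% = DMSO wells and 100% = LY294002 at 200 µM; higher means less KLF5 promoter-driven luciferase light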
BaF3 parental: reduces parental Ba/F3 cell viability, JAK2V617F counter-screen; inhibition, % at 5.6 µM; CellTiter-Glo ATP luminescence; hit rate 1.1% among 220,000;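 active = inhibition above a per-campaign cutoff, the mean inhibition of all tested compounds plus 3 SD, cut at about 27% in these data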;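 also: 0% = DMSO wells and 100% = JAK Inhibitor I control wells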
The depositor's hits bear a star; x = not tested or not shown.

SMILES	Ba/F3 V617F tox	IEC-6 cytotox	APP 5UTR inh	KLF5 inhibitor	BaF3 parental
COc1ccc(NC2=CC(=O)CC(c3ccccc3)C2)c(OC)c1 (stereo unspecified)	39*	17	4	38	43*
COc1cc(C2C3=C(Nc4ncnn42)c2ccccc2CC3)cc(OC)c1OC (stereo unspecified)	93*	96*	95*	78*	90*
CCn1c(N)[n+](CC(=O)Nc2ccc(SC(F)F)cc2)c2ccccc21	1	1	x	2	-1
Oc1[nH]c2ccccc2c1C1=NCCCCC1	-2	2	11	-5	0
COc1cccc(NC(=O)c2ccc3nc(C)sc3c2)c1	x	0	x	-80	x
Cc1nn(C(=O)C(C)N2C(=O)c3ccccc3C2=O)c(C)c1Br (stereo unspecified)	-1	-4	-3	-14	94*
CC(=O)Nc1cccc(Oc2ncnc3scc(-c4ccc(C(C)C)cc4)c23)c1	1	26*	2	-49	5
c1ccc(CN2C3=NCCCN3c3ccccc32)cc1	-3	-1	-11	-5	-1
O=C(Nc1nc(-c2ccccc2)cs1)c1ccccc1NS(=O)(=O)c1ccc(F)cc1	23	13	-2	21	46*
Cc1ccc(C(=O)/C=C/C(=O)c2ccc(C)cc2)cc1	-6	-6	66*	-20	2
Nc1ccccc1NC1=CC(=O)CC(c2ccco2)C1 (stereo unspecified)	0	-1	-36	-2	3
Cc1cc(-c2ccccc2)cc(-c2ccccc2)[n+]1C	73*	4	-4	-6	68*
Cc1ccccc1-c1nc(CN2CCC(C(=O)NCCCN3CCCC3)CC2)c(C)o1	2	0	-1	19	8
Cc1[nH]c(C(=O)N/N=C/c2ccc(C(=O)O)cc2)c(C)c1C(=O)N/N=C/c1ccc(C(=O)O)cc1	0	8	-17	-34	-1
C/C(=N\NC(=O)c1nnn(-c2nonc2N)c1-c1ccccc1)c1ccco1	x	x	x	-32	x
CC1C/C(=C\c2cccnc2)C(=O)/C(=C/c2cccnc2)C1 (stereo unspecified)	7	14	96*	20	-5
COc1ccc(-n2c(SC(C)C(=O)Nc3ncc(Cl)cc3Cl)nc3ccccc32)cc1 (stereo unspecified)	69*	66*	25	42	62*
Cc1[nH]c(=S)[nH]c(=O)c1CCOc1ccccc1	0	-9	-13	-32	3
O=C(/C=C1\NC2(CCCC2)Cc2ccccc21)C(=O)N/N=C/c1ccccc1O	-3	-5	67*	-28	7
COc1ccc(-c2cc3nc(C)cc(N)n3n2)cc1	21	22*	-147	-21	22
NC(=S)N=Nc1c(O)n(Cc2ccc(Br)cc2)c2ccccc12	-1	-5	58*	-5	1
O=C(COC(=O)C1Cc2ccccc2CN1C(=O)c1ccccc1)Nc1ccc(SC(F)F)cc1 (stereo unspecified)	-3	0	0	-41	1
CC(=NCCc1c(C)[nH]c2ccc(OCc3ccccc3)cc12)C1=C(O)CC(c2ccccc2)CC1=O (stereo unspecified)	-3	-4	-22	-33	3
Cc1sc(NC(=O)c2ccc(=O)n(C)n2)nc1-c1ccccc1	44*	-12	-11	-57	45*
O=C1CC(c2ccccc2)Cc2nc3ncnn3cc21 (stereo unspecified)	77*	5	4	53	80*
SMILES	Ba/F3 V617F tox	IEC-6 cytotox	APP 5UTR inh	KLF5 inhibitor	BaF3 parental
CCCCCCCN1C2=NCCCN2c2ccccc21	5	1	-5	-16	9
O=S(=O)(/C=C/c1ccccc1)N1CCOCC1	x	-3	x	-21	x
CCOC(=O)Cn1c2c(c(=N)c3ccccc31)CCC2	-4	-2	-8	-21	5
CCCCCCOc1ccc(OC(=O)c2ccncc2)cc1	44*	13	-3	-29	32*
O=S(Cc1ccc(Br)cc1)Cc1nnc(SCc2ccc(Br)cc2)n1-c1ccccc1 (stereo unspecified)	15	7	15	17	34*
CC(C)Cn1c(/C=N/Nc2nc3ccccc3[nH]2)nc2ccccc21	1	-8	71*	-32	3
CC1CCC(C(C)C)C(OC(=O)CSc2nccc(=O)[nH]2)C1 (stereo unspecified)	2	2	-15	-8	3
COC(=O)CSC1=C(C#N)C(c2ccc(C)o2)CC(=O)N1 (stereo unspecified)	7	6	-8	4	43*
CC1CCC(=NNc2ccc(C(F)(F)F)cc2[N+](=O)[O-])CC1 (stereo unspecified)	6	7	10	-29	10
O=C(/C=C/c1ccc([N+](=O)[O-])cc1)NNC(=O)C1CC1	44*	1	-18	-17	50*
CCC(CO)Nc1ccc(-c2n[nH]c(=O)c3ccccc23)cc1[N+](=O)[O-] (stereo unspecified)	x	8	x	-34	x
Cc1cc[n+](CCC(=O)O)c2ccccc12	3	1	-4	16	6
Cc1[nH]c2ccc(F)cc2c1CCN(Cc1cccnc1)C(=S)Nc1cccc(F)c1	31*	4	-15	-13	28*
C[n+]1c2n(c3ccccc31)N=C(c1ccccc1)CS2	91*	4	-2	-40	68*
Cc1ccn2c(Nc3ccccc3)c(-c3ccccn3)nc2c1	4	-2	59*	-38	7
COc1ccc(/C=C/C(=O)Nc2ccc(OC)nc2)cc1	2	-6	-4	-7	1
C=CCOc1c(Cl)cc(CNc2ccc(N(C)C)cc2)cc1OC	-5	-8	-67	-5	3
O=C(Nc1ccccc1C(=O)N1CCN(c2ccccc2)CC1)c1ccco1	3	7	-8	-17	6
CC(=O)Nc1ccc(/C=N/Nc2nc3ccccc3[nH]2)cc1	6	-2	-20	-6	-1
CCN1CCN(C(=O)CCc2ccc(S(=O)(=O)NCCc3ccccc3)cc2)CC1	-2	-1	56*	-27	0
Cc1ccc(NC(=O)c2c(Cl)nc3ccccn23)cc1	0	8	-103	-18	4
CC(=O)c1ccc(NC(=O)COc2ccc3c(c2)OCO3)cc1	-1	-4	-33	-22	5
Cc1ccc(S(=O)(=O)N2CCC(C(=O)N3CCC3)CC2)cc1	x	6	x	-21	x
Nc1c(Cl)ncnc1NCc1ccccc1	x	6	x	-12	x
CC(C1CC2CCC1C2)n1c(-c2ccco2)n[nH]c1=S (stereo unspecified)	-2	-3	54*	-4	8
Cc1nc2ccccc2n1CC(=O)NC(C)C1CC2CCC1C2 (stereo unspecified)	40*	4	-8	-4	49*
Cc1cc(/C=N/n2c(COc3ccccc3C)nc3ccccc3c2=O)c(O)c([N+](=O)[O-])c1	4	8	45*	-20	9
O=C(O)/C=C/c1ccc2ccccc2n1	-2	-1	-2	-16	1
CN(c1ccccc1)c1ccc(/C=C/[N+](=O)[O-])cc1	19	5	54*	-10	6
O=C(N/N=C\c1cc(Br)ccc1O)c1ccc(S(=O)(=O)N2CCCCC2)cc1	-4	0	69*	-1	0
